# In the supplement of paper PMC6555819:
# Columns and labels:
# Assay in all cases: PBM binding z-score (relative to random genomic background probes); higher = stronger binding; sequences stand for … in GC…GCGATTGACAGCGTAGAATGAAGG
# [1] = system: RARb homodimer (NR concentration 270 nM)
# In short: (§1)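 Each nuclear receptor dimer, without ligand, was incubated for 1 h on custom Agilent 4×180K protein-binding microarrays. Binding was detected with antibodies against each partner (one per run), and scanned fluorescence was regression-normalized. The binding z-scores are referenced to random human genomic background probes.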
# [2] = system: RARg:RXRa (NR concentration 270 nM, RXRa partner concentration 90 nM)
# In short: as §1
# [3] = system: RARg homodimer (NR concentration 270 nM)
# In short: as §1
# [4] = system: RXRa DBDmut IVT, anti-RXR (DBD mutation: RXRa K156A/R161A, NR concentration 90 nM)
# In short: as §1
# [5] = system: RXRa homodimer (NR concentration 180 nM)
# In short: as §1
# [6] = system: THRa:RXRa (NR concentration 90 nM, RXRa partner concentration 90 nM)
# In short: as §1
# [7] = system: THRa homodimer (NR concentration 90 nM)
# In short: as §1
# [8] = system: VDR homodimer (NR concentration 270 nM)
# In short: as §1
# [9] = system: VDR:RXRa (NR concentration 270 nM, RXRa partner concentration 90 nM)
# In short: as §1
Sequence,PBM binding z-score [1],PBM binding z-score [2],PBM binding z-score [3],PBM binding z-score [4],PBM binding z-score [5],PBM binding z-score [6],PBM binding z-score [7],PBM binding z-score [8],PBM binding z-score [9]
CCGAGTAGGTTACGAGGGGGAATTCAGTGCGAAT,0.662,1.53,1.1,0.572,1.09,1.79,0.0868,0.419,
TCGAGTAGCTTACGGGGGCATTCAGGGATGAAGA,0.903,1.03,0.544,1.14,1.12,3.35,0.239,2.71,
CGAACTAGGTCAAAGGACAGTGGAAGGCGACGTA,3.07,3.62,4.31,1.4,2.94,2.5,0.274,0.241,
ATCGAAGGGTCGAAGGTGAGTATACCCACCCGAA,1.32,2.67,1.99,0.0916,3.12,1.05,-0.355,0.519,
CCTTACGGGTCACTCAAGGTTATAGCATCGGAGT,3.55,4.9,4.38,2.01,5.23,,1.01,1.75,5.32
ATATGTAAGTTAGGGTCATTCAGAAAGTAGGGAA,3.04,4,3.02,2.47,5.33,4.05,2.85,3.96,
CCTACTGGGCCATTAAGAGGTCATTGATCATATG,3.96,3.93,2.81,1.02,3.74,3.23,1.49,2.79,
